From PubChem BioAssay
“And” between values parts separate entries of the source, which are not always exact repeats. Identical values can stand only once. The source made the active and inactive calls.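 Rule for the calls: active = compounds whose cell count with miR-34 switched on is under 0.7 times the count with it off; inactive = the rest.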

Assay: sensitizers of A549 cells to miR-34 induction, primary screen, imaging, A549 dox-inducible miR-34, nuclei and caspase counts (AID 1347080); note: test concentration not given here
Settings: A549 miR-34 inducible, Hoechst nuclei count, 48 h
[1] = stronger effect = lower value, cell number ratio, induced over uninduced
[2] = measured here: relative caspase fold change +Dox/-Dox
[3] = measured here: total cells with miR-34 induction, stronger effect = lower value
[4] = measured here: total cells without miR-34 induction

| Compound | fold change [1] | fold change [2] | cell count [3] | cell count [4] |
| --- | --- | --- | --- | --- |
| CC(C)CCCCCCC/C=C\C(=O)O | 0.991 (inactive) | 0.344 | 5830 | 5880 |
| C[Se]CC[C@H](N)C(=O)O | 0.969 (inactive) | 0.907 | 8780 | 9060 |
| CCCCCCCC/C=C\CCCCCCCC(=O)NCC | 1.03 (inactive) | 0.997 | 6050 | 5880 |
| CCCCCC#CCC#CCC#CCCCCCCC(=O)O | 0.97 (inactive) | 0.33 | 5730 | 5910 |
| C[C@@H]1CC[C@H]2[C@@H](C)C(O)O[C@@H]3OC4(C)CC[C@@H]1[C@]32OO4 (stereo not given in full) | 0.843 (inactive) | 0.767 | 3740 | 4440 |
| COc1cc(/C=C/c2ccc(Cl)cc2)cc(OC)c1 | 1.01 (inactive) | 0.802 | 6120 | 6070 |
| CCCC/C=C/C=C/C=C\CCCCCCCC(=O)OC | 0.701 (inactive) | 0.864 | 3920 | 5590 |
| CCCCCCCCCCCCCCCCCC(=O)N[C@H]1CCOC1=O | 1.11 (inactive) | 1.44 | 6650 | 6000 |
| CCCCC[C@H](O)/C=C/[C@@H]1[C@@H](C/C=C\CCCC(=O)OCC(O)CO)[C@@H](O)C[C@H]1O (stereo not given in full) | 0.942 (inactive) | 1.39 | 5810 | 6170 |
| C[C@@H](C(=O)O)c1ccc(-c2ccccc2)c(F)c1 | 0.967 (inactive) | 0.615 | 6150 | 6360 |
| O=C(OCc1ccccc1)[C@H](O)c1ccccc1 | 1.04 (inactive) | 0.545 | 5580 | 5350 |
| CC(=O)OCC(=O)[C@@]12N=C(C)O[C@@H]1CC1C3CCC4=CC(=O)C=C[C@]4(C)C3[C@@H](O)C[C@@]12C (stereo not given in full) | 0.915 (inactive) | 0.993 | 6330 | 6910 |
| CCCCCCCCCCCCCCCCCCCCCC(=O)NCCS(=O)(=O)O | 0.845 (inactive) | 0.367 | 5140 | 6090 |
| O=C(O)CCCCCC[C@H]1C(=O)C[C@@H](O)[C@@H]1/C=C/[C@@H](O)Cc1ccccc1 | 1.03 (inactive) | 1.38 | 5710 | 5540 |
| CCCCC[C@H](O)/C=C/[C@H]1[C@H](O)CC(=O)[C@H]1C/C=C\CCCC(=O)OC(C)C | 0.953 (inactive) | 1.45 | 5550 | 5820 |
| C1CCC(NC(=NC2C3CC4CC(C3)CC2C4)N2CCOCC2)CC1 (stereo not given) | 1.04 (inactive) | 1.05 | 5720 | 5520 |
| CCCCC[C@H](O)/C=C/[C@H]1C2CC(CO2)[C@@H]1C/C=C\CCCC(=O)O (stereo not given in full) | 0.956 (inactive) | 0.835 | 5400 | 5650 |
| CCCCC[C@H](O)/C=C/[C@@H]1[C@@H](CCCCCCCO)[C@@H](O)C[C@H]1O | 0.922 (inactive) | 1.15 | 5540 | 6010 |
| CC(C)(CCCCCCCCCCC(C)(C)CC(=O)O)CC(=O)O | 0.985 (inactive) | 0.985 | 6090 | 6180 |
| CCCCC[C@H](O)/C=C/[C@@H]1[C@@H](C/C=C\CCCC(=O)OC(C)C)[C@@H](O)C[C@H]1O | 0.994 (inactive) | 1.14 | 5380 | 5420 |

| Compound | fold change [1] | fold change [2] | cell count [3] | cell count [4] |
| --- | --- | --- | --- | --- |
| CCCCC[C@H](O)/C=C/[C@H]1C(=O)C[C@H](O)[C@@H]1C/C=C\CCCC(=O)OCC(O)CO (stereo not given in full) | 1.06 (inactive) | 1.71 | 6090 | 5740 |
| Cn1c([N+](=O)[O-])cc[n+]1C | 0.892 (inactive) | 0.659 | 8620 | 9670 |
| CCCCC[C@H](O)/C=C/[C@H]1[C@H](O)CC(=O)[C@@H]1C/C=C\CCCC(=O)Oc1ccc(NC(C)=O)cc1 | 0.993 (inactive) | 0.876 | 6020 | 6060 |
| CCCCCC(=O)CC[C@H]1C(=O)C=C[C@@H]1C/C=C\CCCC(=O)O | 0.989 (inactive) | 0.66 | 5270 | 5330 |
| CCCCCCCCCCCSCC(=O)O | 1.05 (inactive) | 1.04 | 6160 | 5890 |
| O=P(O)(O)OC1[C@H](O)[C@H](O)C(O)[C@H](O)[C@H]1O (stereo not given in full) | 1.11 (inactive) | 0.357 | 6420 | 5790 |
| O=C(CCC/C=C\C[C@H]1C(=O)C[C@@H](O)[C@@H]1/C=C/[C@@H](O)CCc1ccccc1)NC(CO)CO | 0.931 (inactive) | 0.89 | 5500 | 5910 |
| CCCCC/C=C/C=C1/C=CC(=O)[C@@H]1C/C=C\CCCC(=O)O | 0.952 (inactive) | 1.85 | 5680 | 5960 |
| COc1ccc(/C=C/C(=O)Nc2c(O)cccc2C(=O)O)cc1OC | 0.585 (active) | 0.687 | 3430 | 5870 |
| CCCCCC/C=C/C=C\CCCCCCCC(=O)O | 0.985 (inactive) | 0.691 | 5840 | 5920 |
| CCCCCCCC/C=C\CCCCCCCCCCCCCC(=O)NCCS(=O)(=O)O | 0.871 (inactive) | 0.338 | 5170 | 5940 |
| CCCCC[C@@H](O)CC[C@H]1[C@H](O)CC(=O)[C@@H]1CCCCCCC(=O)O | 0.971 (inactive) | 1.47 | 5350 | 5510 |
| CCCCC[C@H](O)/C=C/[C@H]1C(=O)C[C@H](O)[C@@H]1C/C=C/CCCC(=O)O | 0.96 (inactive) | 1.11 | 5890 | 6130 |
| CCCCCCCCCCCCCCCC(=O)OC[C@H](COP(=O)([O-])OCC[N+](C)(C)C)OC(=O)CCCCCCCCCCCCCCC | 0.881 (inactive) | 0.572 | 5330 | 6060 |
| CCCCC[C@H](O)/C=C/[C@H]1C(=O)C[C@H](O)[C@@H]1CCCCCCCO | 1.14 (inactive) | 1.46 | 5820 | 5120 |
| C[C@@H](O)CCC[C@@H](O)/C=C/[C@@H]1[C@@H](CCCCCCC(=O)O)[C@@H](O)C[C@H]1O | 0.879 (inactive) | 1.31 | 5220 | 5940 |
| Cc1nc(-c2ccc(C(F)(F)F)cc2)sc1C(=O)NCc1ccc(OC(C)(C)C(=O)O)cc1 | 0.946 (inactive) | 0.5 | 5220 | 5520 |
| O=C(O)CCC/C=C\C[C@@H]1[C@@H](/C=C/[C@H](O)COc2cccc(C(F)(F)F)c2)[C@H](O)C[C@@H]1O | 1.06 (inactive) | 0.987 | 6230 | 5890 |
| C=C1C[C@@H](O)[C@H](/C=C/[C@@H](O)C(C)(C)CCCC)[C@H]1C/C=C\CCCC(=O)O | 0.979 (inactive) and 0.901 (inactive) | 1.17 and 1.12 | 6150 and 5990 | 6290 and 6650 |
| CCCCCC(=O)CC[C@H]1C(=O)C[C@H](O)[C@@H]1C/C=C\CCCC(=O)O | 1.27 (inactive) | 1.09 | 6060 | 4770 |

| Compound | fold change [1] | fold change [2] | cell count [3] | cell count [4] |
| --- | --- | --- | --- | --- |
| O=C(O)/C=C/CCCCCCCCC(=O)O | 0.99 (inactive) | 1.16 | 5830 | 5890 |
| CCCCCCCC/C=C\CCCCCCCCCCCC(N)=O | 1.07 (inactive) | 0.823 | 6240 | 5820 |
| CCCCC(C)(C)[C@H](O)/C=C/[C@@H]1[C@@H](C/C=C\CCCC(=O)O)[C@H](O)C[C@H]1O | 0.901 (inactive) | 1.73 | 5660 | 6290 |
| O=C(O)CCC/C=C\C[C@@H]1C(=O)C[C@@H](O)[C@@H]1/C=C/[C@@H](O)CC1CCCCC1 | 1.22 (inactive) | 0.461 | 7070 | 5800 |
| COc1cc(/C=C/C(=O)N2CCCCCC2)cc(OC)c1OC | 0.968 (inactive) | 0.988 | 7660 | 7910 |
| CCCCC[C@@H](O)/C=C/[C@H]1C=CC(=O)[C@@H]1CCCCCCC(=O)O | 0.9 (inactive) | 0.638 | 4870 | 5400 |
| C#CCCC[C@@H](O)CCCCCCCCCCC(=O)O | 0.902 (inactive) | 1.14 | 5310 | 5890 |
| CCCCC[C@H](O)/C=C/[C@H]1[C@H](O)CC(=O)[C@@H]1CCCCCCCO | 0.891 (inactive) | 2.02 | 5100 | 5730 |
| CC(C)CCCC(C)CCCC(C)CCCC(C)CC(=O)O (stereo not given) | 0.992 (inactive) | 0.832 | 5990 | 6040 |
| CCCCC[C@H](O)/C=C/[C@@H]1[C@@H](C/C=C\CCCC(=O)NCCO)[C@@H](O)C[C@H]1O | 0.899 (inactive) | 1.5 | 5200 | 5780 |
| CCCCCCCCCCCCCCCCOC[C@@H](CO)SC(C)=O | 1.02 (inactive) | 0.6 | 5400 | 5270 |
| CC/C=C\C/C=C\C/C=C\CCCCCCCC(=O)N[C@@H](Cc1ccc(O)cc1)C(=O)O | 0.852 (inactive) | 2.46 | 5060 | 5940 |
| COC(=O)CCC[C@H](O)[C@H](O)CO | 1.05 (inactive) | 0.845 | 5290 | 5040 |
| COc1ccc2c(c1)c(CC(=O)Nc1cccnc1)c(C)n2C(=O)c1ccc(Cl)cc1 | 0.996 (inactive) | 0.947 | 5760 | 5780 |
| CCCCCCCCCCCCCCP(=O)(O)O | 0.898 (inactive) | 0.729 | 4910 | 5470 |
| CCCCCC1OC(O)CC1SC[C@H](NC(C)=O)C(=O)O (stereo not given in full) | 0.93 (inactive) | 1.14 | 5580 | 6010 |
| CC(C)CCOc1ccc(N)cc1 | 0.779 (inactive) | 2.13 | 3780 | 4850 |
| CCCCC/C=C\CCCC/C=C\C/C=C\CCCC(=O)O | 0.917 (inactive) | 0.462 | 5360 | 5850 |
| O=C(OC[C@@H]1O[C@H]1c1ccccc1)Oc1ccc([N+](=O)[O-])cc1 | 0.896 (inactive) | 0.428 | 5550 | 6200 |
| CCCCC[C@H](O)/C=C/[C@H]1CC[C@H](O)[C@@H]1CCCCCCC(=O)O | 0.966 (inactive) | 1.33 | 6200 | 6420 |
